PubChem BioAssay (NCI)
The panel holds about 83,000 compounds, 20% with a hit somewhere; the sample as a whole holds those more often.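 Activity criterion: percent growth below 10, measured after cells in 96-well plates were exposed to a single compound concentration for 48 hours.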 Unmarked numbers belong to inactive results. Calls of active or inactive are those of the source.

Key:
Assay in all cases: NCI-60 one-dose screen, 48 h (100 = growth as untreated, 0 = no growth, -100 = all killed)
Conditions in all cases: 10 µM unless noted
SK-MEL-2 melanoma = test system: SK-MEL-2 melanoma
EKVX NSCLC = test system: EKVX NSCLC
SN12C renal = test system: SN12C renal
UO-31 renal = test system: UO-31 renal
TK-10 renal = test system: TK-10 renal
ACHN renal = test system: ACHN renal
CAKI-1 renal = test system: CAKI-1 renal
A498 renal = test system: A498 renal
CCRF-CEM leukemia = test system: CCRF-CEM leukemia
MOLT-4 leukemia = test system: MOLT-4 leukemia
RPMI-8226 leukemia = test system: RPMI-8226 leukemia
OVCAR-8 ovarian = test system: OVCAR-8 ovarian
OVCAR-5 ovarian = test system: OVCAR-5 ovarian
OVCAR-4 ovarian = test system: OVCAR-4 ovarian
SK-OV-3 ovarian = test system: SK-OV-3 ovarian
IGROV1 ovarian = test system: IGROV1 ovarian
OVCAR-3 ovarian = test system: OVCAR-3 ovarian
HS 578T breast = test system: HS 578T breast
NCI/ADR-RES ovarian = test system: NCI/ADR-RES ovarian

| Structure (SMILES) | growth (SK-MEL-2 melanoma) | growth (EKVX NSCLC) | growth (SN12C renal) | growth (UO-31 renal) | growth (TK-10 renal) | growth (ACHN renal) | growth (CAKI-1 renal) | growth (A498 renal) | growth (CCRF-CEM leukemia) | growth (MOLT-4 leukemia) | growth (RPMI-8226 leukemia) | growth (OVCAR-8 ovarian) | growth (OVCAR-5 ovarian) | growth (OVCAR-4 ovarian) | growth (SK-OV-3 ovarian) | growth (IGROV1 ovarian) | growth (OVCAR-3 ovarian) | growth (HS 578T breast) | growth (NCI/ADR-RES ovarian) |
| --- | --- | --- | --- | --- | --- | --- | --- | --- | --- | --- | --- | --- | --- | --- | --- | --- | --- | --- | --- |
| O=C(N/N=C/C=C/c1ccc([N+](=O)[O-])o1)c1cc2ccccc2cc1O | -44.6% (active) | -15.9% (active) | -10.7% (active) | -71.9% (active) | 2.31% (active) | -3% (active) | 12.7% | -82.4% (active) | 5.15% (active) | 4.89% (active) | -11.2% (active) | 0.564% (active) | -1.58% (active) | -100% (active) | -13.5% (active) | -62.6% (active) | -54.8% (active) | -4.48% (active) | 0.815% (active) |
| O=S(=O)(NCCCNc1cc(-c2c(-c3cccc(O)c3)nc3sccn23)ccn1)c1cccc(Cl)c1 | 63.7% | 58.6% | 27% | 31.5% | 94.4% | 41.6% | 43% | 80.4% | 22.8% | 15.2% | 5.17% (active) | 17.1% | 107% | 35.2% | 49.1% | 40.5% | 32.7% | 32.5% | 76.7% |
| O=C1/C(=C/c2ccccc2)CCc2nc3ccccc3c(/C=C/c3ccc(Cl)cc3)c21 | 93.7% | 79% | 83.5% | 69.1% | 145% | 97.3% | 83.7% | 92.1% | 84.1% | 80.3% | 75.9% | 87.7% | 108% | 80.5% | 81.8% | 72.3% | 90.1% | 104% | 89.4% |
| O=C(CCCCCCSc1nc(-c2ccccc2)cc(-c2ccc(Cl)cc2)n1)NO | 81.3% | 44.5% | 20.7% | -2.31% (active) | 21.1% | 4.89% (active) | -7.71% (active) | 24.2% | 0.872% (active) | 1.04% (active) | 15.7% | 8.67% (active) | 21.6% | 41.3% | 0.785% (active) | -19.6% (active) | 25.2% | 45.7% | -25.5% (active) |
| C[C@H]1[C@H]2[C@H]3CC[C@@H]4[C@@]5(C)C/C(=C/c6cccnc6)C(=O)C(C)(C)[C@@H]5CC[C@@]4(C)[C@]3(C)CC[C@]23CO[C@]1(C)[C@@H](C(=O)/C=C\c1cccnc1)C3 | -25.5% (active) | -1.58% (active) | -17.7% (active) | -97.3% (active) | -14.5% (active) | -22.2% (active) | 9.32% (active) | -59.1% (active) | 17.9% | 16.7% | 5.06% (active) | -13.6% (active) | -4% (active) | 18.6% | 58.9% | 1.25% (active) | -43.7% (active) | 11.2% | 2.97% (active) |
| COc1cccc(-c2nc3sccn3c2-c2ccnc(NCCNS(=O)(=O)c3ccc(C(F)(F)F)cc3)c2)c1 | 47.5% | 40.4% | 40.7% | -23.8% (active) | 49.2% | -60.2% (active) | 34.5% | 18.9% | 22.6% | 13.7% | 3.52% (active) | 27.1% | 88% | 16.3% | 40.5% | 45.2% | 40.7% | 30.5% | 19.9% |
| CC1(C)CC(=O)CC2(C1)N=C(N)Nc1nc3ccccc3n12 (centres undefined) | 100% | 102% | 100% | 96.6% | 105% | 91.9% | 105% | 99.7% | 93% | 82.3% | 94.4% | 104% | 98.7% | 91.7% | 101% | 90.5% | 111% | 137% | 106% |
| Nc1n[nH]c2cc(F)c([C@@H]3Nc4c(F)cc5[nH]ncc5c4[C@H]4C5CCC(C5)[C@@H]34)cc12 (some centres undefined) | 43.5% | 63.2% | 17.3% | 36.5% | 76.3% | 24.4% | 6.94% (active) | -38.9% (active) | 17.8% | 14.8% | 5.57% (active) | 29.2% | 35.1% | 44.2% | 34% | 17.2% | 8.71% (active) | 26.8% | 11.8% |
| NC[C@H](O)c1ccc(O)c(O)c1 | 110% | 113% | 85.4% | 103% | 97.7% | 90.1% | 109% | 112% | -46.2% (active) | 115% | 104% | 96.3% | 84.4% | 123% | 102% | 118% | 108% | 113% | 92.1% |
| Cn1c(=O)c2c(nc(Cl)n2CCl)n(C)c1=O | 89.9% | 112% | 106% | 93.4% | 95.6% | 104% | 98.5% | 118% | 84.9% | 99.7% | 92.3% | 83% | 103% | 83.2% | 115% | 53.8% | 116% | 83.8% | 101% |
| COc1ccc(C(=NN=C(N)N)c2ccc(OC)cc2)cc1 | 32.3% | 81.9% | 49.9% | 62.4% | 40.1% | 37.6% | 73.4% | 66.7% | 60% | 40% | 49.4% | 56.7% | 69.1% | 39.3% | 11% | 36.3% | 17% | 65% | 83.5% |
| CNc1ccc(NC)c2c1C(=O)c1ccccc1C2=O | 97.7% | 94.6% | 80.3% | 77.7% | 84.9% | 77.7% | 76.4% | 94.4% | 84.3% | 92.1% | 90.2% | 71.5% | 101% | 68.4% | 67.4% | 69% | 95.4% | 98.5% | 88% |
| Cc1cc(C(=O)c2ccccc2)c(C)c2c1[nH]c1ccc(Cl)cc12 | 52.1% | 42.8% | 22.1% | 25% | 93.7% | 24.8% | 24.7% | -11.8% (active) | 8.5% (active) | 15.9% | -0.677% (active) | 21.9% | 43.5% | 43.5% | 38% | 19.1% | -51% (active) | 33.2% | 7.25% (active) |
| NC(=S)N/N=C/Cc1ccccc1 | 106% | 89.1% | 102% | 64.4% | 107% | 102% | 116% | 99.8% | 69.9% | 78.7% | 88.3% | 84.3% | 120% | 65.5% | 111% | 79% | 109% | 103% | 83.7% |
| Cc1ccc(S(=O)(=O)NCC[C@@H]2C[C@H]2c2cc3ccccc3s2)cc1 | 111% | 95% | 91.6% | 84% | 110% | 102% | 79.6% | 81.7% | 96.4% | 92.6% | 83.4% | 97.3% | 106% | 78.3% | 107% | 101% | 101% | 91.5% | 96.9% |
| COc1cc(/C=C/C(=O)c2c(C)nc3ccccc3c2/C=C/c2ccc(C)cc2)cc(OC)c1OC | 39.7% | 34.7% | 15.2% | 33.5% | 54.3% | 13.7% | 28.6% | 32.6% | 5.31% (active) | 4.36% (active) | -13.4% (active) | 17% | 17.7% | 39.5% | 58.6% | 21% | 15.6% | 46.7% | 9.69% (active) |
